# Reference: PubChem BioAssay (NCATS)
# Inconclusive results are not listed. Activity calls are given as the source filed them. Calls come from the whole dose curve; as a rule, active = well fitted inhibition curve with a large enough effect; inconclusive = small, poorly fitted or top-dose-only effect; inactive = flat fitted curve, though single readings scatter.
# System: CRL-7250
# Assay: Cytotoxic Profiling of Annotated Libraries Using Quantitative High-Throughput Screening (AID 1296008); note: nearly all actives have a fitted effect of over 60% in size
# Details: Five cell lines viability, CellTiter-Glo ATP luminescence, 48-72 h; max response: stronger effect = lower value
# How it was run: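 Cytotoxicity was measured as CellTiter-Glo ATP luminescence, read after 10 min at room temperature. Compound treatment of the cells lasted 48 or 72 hr at 37 degrees Celsius in a qHTS format.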
# % is set by controls: 0 for no effect and ±100 for the full control effect; potency is the fitted concentration of half-maximal effect.
SMILES,max response,outcome,Potency
C=C[C@@H]1[C@H](O[C@@H]2O[C@H](CO)[C@@H](O)[C@H](O)[C@H]2O)OC=C(C(=O)O)[C@H]1CCOC(=O)/C=C/c1ccc(O)c(O)c1,1.95% (inactive),–,–
CON(C)C(=O)[C@H](O)[C@H](Cc1ccccc1)NC(=O)c1cc2cc(Cl)ccc2[nH]1,–,inactive,–
N#Cc1ccc2[nH]cc(CCCCN3CCN(c4ccc5oc(C(N)=O)cc5c4)CC3)c2c1,-7.54% (inactive),–,–
O=C(O[C@H]1[C@@H]2C=CO[C@@H](O[C@@H]3O[C@H](CO)[C@@H](O)[C@H](O)[C@H]3O)[C@@H]2[C@@]2(CO)O[C@@H]12)c1ccccc1,-3.06% (inactive),–,–
CCN(Cc1cccnc1)C(=O)CN(c1ccc(OC)nc1)S(=O)(=O)c1ccccc1C,-4.21% (inactive),–,–
CC1(C=O)CC[C@]2(C(=O)O[C@@H]3O[C@H](CO)[C@@H](O)[C@H](O)[C@H]3O)CC[C@]3(C)C(=CCC4[C@@]5(C)C[C@H](O)[C@H](O[C@@H]6OC[C@@H](O)[C@H](O)[C@H]6O)[C@@](C)(CO)C5CC[C@]43C)C2C1 (stereo not given in full),-5.25% (inactive),–,–
COC1CC(O[C@H]2CC[C@@]3(C)C(=CC[C@]4(O)C3[C@H](OC(C)=O)[C@@H](OC(=O)c3ccccc3)[C@]3(C)[C@@H](C(C)=O)CC[C@@]34O)C2)OC(C)C1OC1CC(OC)C(OC2CC(OC)C(OC3OC(C)C(OC4OC(CO)C(O)C(O)C4O)C(OC)C3O)C(C)O2)C(C)O1 (stereo not given in full),–,inactive,–
CN(C)C1CCN(C(=O)c2ccc(NC(=O)Nc3ccc(-c4nc(N5CCOCC5)nc(N5CCOCC5)n4)cc3)cc2)CC1,–,–,16.4 nM (active)
CC1=CC(=O)C(=C(C)C)CC2C1CCC2(C)O (stereo not given),-11.2% (inactive),–,–
C[C@H]1Oc2cc(cnc2N)-c2c(nn(C)c2C#N)CN(C)C(=O)c2ccc(F)cc21,–,–,36.6 nM (active)
C=C1C[C@]23C[C@H]1[C@@H](O)C[C@H]2[C@@]12C=C[C@H](O)[C@@](C)(C(=O)O1)[C@H]2[C@@H]3C(=O)O,0.0204% (inactive),–,–
CC1=CC(=O)C2(OC3OC(C)C(O)C(OC(=O)/C=C/c4ccccc4)C3O)C=COC(OC3OC(CO)C(O)C(O)C3O)C12 (stereo not given),-3.56% (inactive),–,–
CCC1=CC2CN(C1)Cc1c([nH]c3ccccc13)[C@@](C(=O)OC)(c1cc3c(cc1OC)N(C)[C@H]1[C@@](O)(C(=O)OC)[C@H](OC(C)=O)[C@]4(CC)C=CCN5CC[C@]31[C@@H]54)C2 (stereo not given in full),–,–,126 nM (active)
C/C1=C\C[C@]2(C)C(=O)C(O)=C([C@H](C)CO)[C@H]2C/C=C(\C)[C@@H](O)CC/C(C)=C/CC1,3.52% (inactive),–,–
CC(O)(CC(=O)O)CC(=O)OCc1ccc(O[C@@H]2O[C@H](CO)[C@@H](O)[C@H](O)[C@H]2O)cc1 (stereo not given in full),–,inactive,–
CCCN1CCC(c2cccc(S(C)(=O)=O)c2)CC1,-0.494% (inactive),–,–
CC1OC(OC2CCC3(C)C(CCC4(C)C3CC=C3C5CC(C)(C)CCC5(C(=O)OC5OC(CO)C(O)C(O)C5O)CCC34C(=O)O)C2(C)C)C(O)C(O)C1O (stereo not given),–,inactive,–
C/C1=C\[C@H]2OC(=O)[C@@H](C)[C@@H]2CC/C(C(=O)O)=C/CC1,-1.29% (inactive),–,–
CC1(C)CC[C@]2(C(=O)O[C@@H]3O[C@H](CO)[C@@H](O)[C@H](O)[C@H]3O)CC[C@]3(C)C(=CCC4[C@@]5(C)CC[C@H](O[C@@H]6O[C@H](C(=O)O)[C@@H](O)[C@H](O[C@@H]7O[C@H](CO)[C@H](O)[C@H](O)[C@H]7O)[C@H]6O)C(C)(C)C5CC[C@]43C)C2C1 (stereo not given in full),-0.842% (inactive),–,–
CO[C@H]1/C=C/C=C/C=C/C[C@H](OC(=O)[C@@H](C)NC(=O)C2CCCCC2)[C@H](C)[C@@H](O)/C(C)=C/CCc2cc(O)cc(c2)NC(=O)C1,–,–,306 nM (active)

SMILES,max response,outcome,Potency
O=C(N/N=C/c1ccc(O)c(O)c1)c1cc2ccccc2cc1O,-27.6% (inactive),–,–
C/C=C/c1cc(OC)c2c(c1)[C@@H](C)[C@@H](c1ccc(O)c(OC)c1)O2,-4.41% (inactive),–,–
C=C(C)C1CCC2(C(=O)O[C@@H]3O[C@H](CO[C@@H]4O[C@H](CO)[C@@H](O)[C@H](O)[C@H]4O)[C@@H](O)[C@H](O[C@@H]4O[C@@H](C)[C@H](O)[C@@H](O)[C@H]4O)[C@H]3O)CCC3(C(=O)O)C(CCC4C5(C)CCC(O)C(C)(C)C5CCC43C)C12 (stereo not given in full),–,inactive,–
Cn1ncnc1COc1nn2c(-c3cc(F)ccc3F)nnc2cc1C(C)(C)C,-15.8% (inactive),–,–
OC[C@H]1O[C@@H](O[C@H]2[C@H](OCCc3ccccc3)O[C@H](CO)[C@@H](O)[C@@H]2O)[C@H](O)[C@@H](O)[C@@H]1O,–,inactive,–
CC1=C2C3OC(=O)C(C)C3(O)CCC2(C)CCC1O (stereo not given),-5.4% (inactive),–,–
COc1cccc(-c2cc(NCc3ccc4c(c3)OCO4)nc(N)n2)c1,–,–,920 nM (active)
CC(C)=CCC/C(C)=C/CO[C@@H]1O[C@H](CO)[C@@H](OC(=O)/C=C/c2ccc(O)cc2)[C@H](O[C@@H]2O[C@@H](C)[C@H](O)[C@@H](O)[C@H]2O)[C@H]1O,0.478% (inactive),–,–
CC(C)=CCC/C(C)=C/CO[C@@H]1O[C@H](CO)[C@@H](O)[C@H](O)[C@H]1O,-5.48% (inactive),–,–
CC(=O)CCC1=C(C)C(O[C@@H]2O[C@H](CO)[C@@H](O)[C@H](O)[C@H]2O)C(O)CC1(C)C (stereo not given in full),-13.4% (inactive),–,–
CC1(C)C[C@H](O)C[C@@]2(C)OC(=O)C=C12,1.12% (inactive),–,–
COC(=O)C1=CO[C@@H](O[C@@H]2O[C@H](CO)[C@@H](O)[C@H](O)[C@H]2O)[C@H]2[C@@H]1CC(OC)O[C@@H]2C (stereo not given in full),–,inactive,–
COc1cc2c(cc1O)CC[C@H]1[C@@H]2CC[C@]2(C)[C@H](O)CC[C@@H]12,–,–,14600 nM (active)
COc1ccc2cc(C(C)C(=O)Oc3ccc(C(N)=S)cc3)ccc2c1 (stereo not given),–,inactive,–
CC[C@@H](O)C[C@@H]1C(C)=C[C@@H]2CCCC[C@@H]2[C@@]1(C)C(=O)O,-0.45% (inactive),–,–
COc1ccc(CCO[C@@H]2O[C@H](CO[C@@H]3OC[C@H](O)[C@H](O)[C@H]3O)[C@@H](O)[C@H](O)[C@H]2O)cc1,-3.54% (inactive),–,–
CC1CC[C@]2(C(=O)O)CC[C@]3(C(=O)O)C(=CCC4[C@@]5(C)CC[C@H](O[C@@H]6O[C@H](CO)[C@@H](O)[C@H](O)[C@H]6O)C(C)(C)C5CC[C@]43C)C2C1C (stereo not given in full),-9.19% (inactive),–,–
CC1=C(CCC(C)CC(=O)O)[C@@]2(C)CCCC(C)(C)C2CC1=O (stereo not given in full),3.13% (inactive),–,–
CC1(C)CC2=C3C=CC4C5(C)CCC(O)C(C)(C)C5CCC4(C)C3(C)CCC2(C)C(O)C1 (stereo not given),-3.63% (inactive),–,–
CN(C)CCn1cc(S(=O)(=O)c2cccc(F)c2)c2cccnc21,–,inactive,–
